From the supplement of paper PMC10849652
The full data set covers some 8,800 targets. This sample favours those with a hit. About 0.5% of all pairs of compound and target were hits. Unmarked numbers belong to inactive results.

How the values were obtained:
Test in all cases: log2 fold change, soluble protein after heating vs DMSO (PISA); higher = thermal stabilisation; K562 lysate, 10 uM; active = over 0.2 and 3.5 SD of the protein, either way, in both replicates (recomputed)
ibrutinib = compound: C=CC(=O)N1CCC[C@@H](n2nc(-c3ccc(Oc4ccccc4)cc3)c3c(N)ncnc32)C1 [ibrutinib]
Outline: (§1)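 Pellets of K562 cells were dounce-homogenised in PBS pH 7.4 with 1 mM MgCl2, and the crude extract was held at 1 mg/mL protein for a 30 min treatment with 10 μM compound. Aliquots were heated for 3 min over 48°C-58°C and pooled before NP-40 was added to 0.5% at 4°C. The supernatant from 21,000xg for 90 min was quantified by TMTpro 16plex LC-MS/MS with channel sums equalised. Values are reported from duplicates as log-two fold change in thermal stability relative to solvent controls.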

[1] = compound: CC(=O)c1cnc2ccc(-c3cc(Cl)c(O)c(Cl)c3)nc2c1N[C@H]1CC[C@H](CN(C)C)CC1
Outline: as §1

ralimetinib = compound: CC(C)(C)Cn1c(N)nc2ccc(-c3[nH]c(C(C)(C)C)nc3-c3ccc(F)cc3)nc21 [ralimetinib]
Outline: as §1

[2] = compound: CC(C)(O)CC(=O)NCCn1ccc2ncnc(Nc3ccc(Oc4cccc(C(F)(F)F)c4)c(Cl)c3)c21
Outline: as §1

[3] = compound: CC(C)C1=C2N=C(C=C(N2N=C1)NCC3=CC=CC=C3)NCCCCCCN
Outline: as §1

[4] = compound: CC1=C(C(CC(=O)N1)C2=CC=C(C=C2)C(F)(F)F)C(=O)NC3=C(C=C4C(=C3)C=NN4)F
Outline: as §1

[5] = compound: CC1=C(C2=C(C=C1)C(=O)C3=CC=CC=C3N2CCCN)C
Outline: as §1

[6] = compound: CC1=C(C=C(C=C1)NC(=O)C2=CC(=CC=C2)C(C)(C)C#N)NC3=CC4=C(C=C3)N=CN(C4=O)C
Outline: as §1

[7] = compound: CC1=C(C=C(C=C1)NC(=O)C2=CC(=CC=C2)N(C)C)NC(=O)C3=CC=C(C=C3)O
Outline: as §1

[8] = compound: CC1=CC=C(C=C1)SC2=C3C=C(SC3=CN=C2)C(=O)N
Outline: as §1

Chain of UniProt O94913 (O94913 whole entry, looked up): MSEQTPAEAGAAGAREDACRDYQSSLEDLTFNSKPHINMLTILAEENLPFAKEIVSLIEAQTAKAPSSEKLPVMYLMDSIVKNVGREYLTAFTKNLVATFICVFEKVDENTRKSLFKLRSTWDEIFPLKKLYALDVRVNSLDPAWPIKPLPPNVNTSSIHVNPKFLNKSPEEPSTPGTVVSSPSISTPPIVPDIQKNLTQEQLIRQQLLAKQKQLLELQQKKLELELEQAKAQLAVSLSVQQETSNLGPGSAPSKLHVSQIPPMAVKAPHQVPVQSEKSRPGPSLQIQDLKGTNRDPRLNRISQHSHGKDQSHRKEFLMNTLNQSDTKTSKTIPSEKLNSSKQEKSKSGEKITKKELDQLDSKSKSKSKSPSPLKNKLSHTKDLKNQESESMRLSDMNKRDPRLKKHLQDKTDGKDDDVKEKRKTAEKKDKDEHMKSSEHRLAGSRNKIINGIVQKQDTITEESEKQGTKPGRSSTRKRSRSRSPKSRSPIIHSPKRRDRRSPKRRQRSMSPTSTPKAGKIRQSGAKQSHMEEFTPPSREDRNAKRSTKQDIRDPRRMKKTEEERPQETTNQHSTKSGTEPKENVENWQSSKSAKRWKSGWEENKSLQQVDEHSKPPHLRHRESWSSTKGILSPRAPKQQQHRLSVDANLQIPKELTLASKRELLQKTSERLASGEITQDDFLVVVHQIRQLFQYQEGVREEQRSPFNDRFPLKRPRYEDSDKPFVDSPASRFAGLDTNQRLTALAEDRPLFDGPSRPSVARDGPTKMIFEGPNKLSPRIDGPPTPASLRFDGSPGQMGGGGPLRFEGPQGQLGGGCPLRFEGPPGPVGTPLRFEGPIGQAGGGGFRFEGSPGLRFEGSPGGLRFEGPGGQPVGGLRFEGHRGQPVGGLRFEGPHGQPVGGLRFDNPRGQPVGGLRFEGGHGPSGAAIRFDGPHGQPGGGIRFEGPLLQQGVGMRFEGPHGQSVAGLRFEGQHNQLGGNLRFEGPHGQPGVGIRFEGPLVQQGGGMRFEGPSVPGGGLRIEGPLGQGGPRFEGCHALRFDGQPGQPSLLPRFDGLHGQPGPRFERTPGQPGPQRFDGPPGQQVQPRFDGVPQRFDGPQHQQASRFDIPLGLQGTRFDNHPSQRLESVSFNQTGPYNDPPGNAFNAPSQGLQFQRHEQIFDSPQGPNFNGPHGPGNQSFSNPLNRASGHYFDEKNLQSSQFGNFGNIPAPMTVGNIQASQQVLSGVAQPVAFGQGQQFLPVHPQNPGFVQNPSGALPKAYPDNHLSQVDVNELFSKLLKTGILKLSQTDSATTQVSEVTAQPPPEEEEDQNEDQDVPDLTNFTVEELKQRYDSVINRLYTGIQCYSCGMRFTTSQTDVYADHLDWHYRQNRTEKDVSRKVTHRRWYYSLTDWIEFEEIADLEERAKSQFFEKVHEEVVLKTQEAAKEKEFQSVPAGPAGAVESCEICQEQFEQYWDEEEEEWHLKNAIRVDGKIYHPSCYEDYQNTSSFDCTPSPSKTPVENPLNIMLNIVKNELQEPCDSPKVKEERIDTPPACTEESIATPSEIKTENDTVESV
Chain of UniProt O15067 (O15067 whole entry, looked up): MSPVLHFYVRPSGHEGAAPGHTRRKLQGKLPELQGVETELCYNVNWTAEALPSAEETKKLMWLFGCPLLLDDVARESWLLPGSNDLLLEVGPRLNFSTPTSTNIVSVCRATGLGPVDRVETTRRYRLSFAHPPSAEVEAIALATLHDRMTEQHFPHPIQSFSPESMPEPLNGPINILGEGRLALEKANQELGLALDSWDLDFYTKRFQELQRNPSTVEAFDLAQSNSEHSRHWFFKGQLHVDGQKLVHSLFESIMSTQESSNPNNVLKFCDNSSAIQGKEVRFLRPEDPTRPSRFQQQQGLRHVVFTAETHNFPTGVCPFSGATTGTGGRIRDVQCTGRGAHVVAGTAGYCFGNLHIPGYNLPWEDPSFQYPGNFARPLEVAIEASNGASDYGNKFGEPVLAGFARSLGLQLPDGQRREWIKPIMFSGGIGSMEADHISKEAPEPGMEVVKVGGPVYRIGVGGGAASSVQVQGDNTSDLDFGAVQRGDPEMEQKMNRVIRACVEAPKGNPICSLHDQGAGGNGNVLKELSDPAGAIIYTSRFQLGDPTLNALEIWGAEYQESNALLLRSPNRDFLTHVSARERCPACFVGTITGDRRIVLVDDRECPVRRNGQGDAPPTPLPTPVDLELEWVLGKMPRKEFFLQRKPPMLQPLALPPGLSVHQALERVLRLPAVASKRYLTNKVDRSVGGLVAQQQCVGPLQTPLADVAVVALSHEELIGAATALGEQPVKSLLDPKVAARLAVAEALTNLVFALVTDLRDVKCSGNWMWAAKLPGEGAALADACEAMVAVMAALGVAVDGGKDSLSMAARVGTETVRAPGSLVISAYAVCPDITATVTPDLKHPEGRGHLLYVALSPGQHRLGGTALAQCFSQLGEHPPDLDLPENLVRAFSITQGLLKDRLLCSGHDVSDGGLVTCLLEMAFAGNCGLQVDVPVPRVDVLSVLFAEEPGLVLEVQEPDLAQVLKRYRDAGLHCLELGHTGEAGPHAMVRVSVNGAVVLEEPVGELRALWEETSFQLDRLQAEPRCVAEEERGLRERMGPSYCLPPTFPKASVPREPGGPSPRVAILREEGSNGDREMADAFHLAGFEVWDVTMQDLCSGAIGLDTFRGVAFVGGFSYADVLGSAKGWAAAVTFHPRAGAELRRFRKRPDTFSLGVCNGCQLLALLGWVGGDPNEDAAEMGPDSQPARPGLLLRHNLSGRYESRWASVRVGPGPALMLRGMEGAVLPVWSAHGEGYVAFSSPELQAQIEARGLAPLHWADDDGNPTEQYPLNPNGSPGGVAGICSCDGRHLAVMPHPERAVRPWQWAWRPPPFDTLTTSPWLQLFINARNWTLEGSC
Chain of UniProt O60825 (O60825 whole entry, looked up): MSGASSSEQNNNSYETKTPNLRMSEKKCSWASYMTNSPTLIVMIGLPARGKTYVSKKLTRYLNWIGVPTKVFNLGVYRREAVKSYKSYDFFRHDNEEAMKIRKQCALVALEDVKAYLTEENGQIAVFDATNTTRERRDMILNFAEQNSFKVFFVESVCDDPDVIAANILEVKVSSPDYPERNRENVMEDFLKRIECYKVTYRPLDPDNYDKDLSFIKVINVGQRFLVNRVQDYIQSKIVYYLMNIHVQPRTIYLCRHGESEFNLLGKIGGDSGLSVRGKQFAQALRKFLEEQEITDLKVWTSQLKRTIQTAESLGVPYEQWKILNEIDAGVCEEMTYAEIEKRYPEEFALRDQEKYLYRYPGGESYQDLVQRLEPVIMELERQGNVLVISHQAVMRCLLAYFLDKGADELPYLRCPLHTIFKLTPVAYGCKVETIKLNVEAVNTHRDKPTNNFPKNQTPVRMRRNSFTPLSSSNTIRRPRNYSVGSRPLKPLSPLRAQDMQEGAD
Chain of UniProt P06454 (P06454 whole entry, looked up): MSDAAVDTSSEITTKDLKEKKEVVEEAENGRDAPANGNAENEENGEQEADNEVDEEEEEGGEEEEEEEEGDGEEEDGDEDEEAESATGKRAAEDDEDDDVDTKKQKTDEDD
Chain of UniProt P53350 (P53350 whole entry, looked up): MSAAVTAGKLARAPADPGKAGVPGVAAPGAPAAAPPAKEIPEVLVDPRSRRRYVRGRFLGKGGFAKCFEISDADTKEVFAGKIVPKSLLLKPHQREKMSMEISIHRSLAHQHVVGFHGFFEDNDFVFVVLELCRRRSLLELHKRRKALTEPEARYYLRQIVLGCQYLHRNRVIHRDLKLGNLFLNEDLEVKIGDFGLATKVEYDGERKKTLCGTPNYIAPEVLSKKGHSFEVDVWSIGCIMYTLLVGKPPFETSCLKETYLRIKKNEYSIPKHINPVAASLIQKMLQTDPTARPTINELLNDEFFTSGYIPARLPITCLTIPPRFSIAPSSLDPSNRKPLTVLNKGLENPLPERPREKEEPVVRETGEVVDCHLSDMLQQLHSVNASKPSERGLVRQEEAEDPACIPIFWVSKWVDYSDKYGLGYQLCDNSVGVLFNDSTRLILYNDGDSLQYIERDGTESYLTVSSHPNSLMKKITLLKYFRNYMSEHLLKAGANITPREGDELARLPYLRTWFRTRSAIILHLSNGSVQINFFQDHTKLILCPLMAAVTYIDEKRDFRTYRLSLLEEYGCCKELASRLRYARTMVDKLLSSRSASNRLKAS
Chain of UniProt Q9BUL8 (Q9BUL8 whole entry, looked up): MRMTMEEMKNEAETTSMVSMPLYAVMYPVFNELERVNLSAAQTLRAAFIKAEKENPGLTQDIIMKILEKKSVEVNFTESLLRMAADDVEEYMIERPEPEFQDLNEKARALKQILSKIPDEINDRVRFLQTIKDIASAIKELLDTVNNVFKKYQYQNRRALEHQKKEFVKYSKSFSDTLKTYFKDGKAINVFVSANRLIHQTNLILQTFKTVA

Target	log2 fold change (ibrutinib)	log2 fold change [1]	log2 fold change (ralimetinib)	log2 fold change [2]	log2 fold change [3]	log2 fold change [4]	log2 fold change [5]	log2 fold change [6]	log2 fold change [7]	log2 fold change [8]
PUS3 (UniProt Q9BZE2)	-0.034	-0.025	0.05	0.094	-0.046	0.045	0.136	-0.12	-0.006	0
POC5 (UniProt Q8NA72)	0.013	-0.063	0.062	-0.029	0.101	0.015	0.026	-0.015	0	-0.02
PTMA (UniProt P06454)	0.015	0.028	-0.121	0.009	0.004	-0.068	0.006	0.023	-0.015	0.002
PGLS (UniProt O95336)	0.012	-0.08	0.06	0.008	0.001	-0.012	-0.075	0.038	-0.003	0.077
PCBP2 isoform 3 (UniProt Q15366)	-0.007	0.025	0.021	0.022	-0.019	-0.034	0.06	-0.017	-0.016	-0.017
PIK3R2 (UniProt O00459)	-0.041	0.242	0.11	0.029	-0.028	0.008	0.01	0	0.07	0.019
PPP2R5C isoform 4 (UniProt Q13362)	0.023	-0.011	-0.089	-0.05	-0.032	-0.003	0.095	0.05	0.012	0.001
PLXNB2 (UniProt O15031)	0.019	0.016	0.035	-0.026	-0.03	0.033	0.006	-0.02	-0.003	-0.016
PHKG2 (UniProt P15735)	-0.099	0.168	0.003	-0.011	0.03	-0.029	-0.018	-0.018	-0.004	-0.027
PLIN2 (UniProt Q99541)	0.015	0.031	-0.014	-0.022	-0.001	0.069	-0.007	0.016	0.025	0
PRKDC (UniProt P78527)	0.096	0.318	0.033	0.01	-0.014	-0.021	0.031	-0.057	0.038	-0.01
PFAS (UniProt O15067)	-0.007	-0.016	0.03	0.006	0.003	-0.015	-0.003	-0.041	0.032	0.002
PRKAB2 (UniProt O43741)	-0.041	-0.018	0.093	-0.129	-0.025	0.086	-0.066	-0.082	0.035	-0.008
PRKRA (UniProt O75569)	-0.043	-0.01	0.035	0.011	0.013	0.045	-0.038	0.002	0.056	0.019
PRKCA (UniProt P17252)	0.015	0.366 (active)	-0.012	0.069	0.032	-0.015	-0.094	-0.002	0.033	-0.045
PPP4R2 (UniProt Q9NY27)	-0.012	-0.007	-0.015	-0.058	0.003	0	0	-0.007	0.003	-0.019
PFKFB2 (UniProt O60825)	-0.007	-0.014	0.035	-0.017	-0.016	0.006	-0.001	-0.013	-0.011	-0.001
PIK3CD (UniProt O00329)	-0.14	0.222	-0.017	-0.123	-0.12	0.021	-0.032	0.04	0.098	-0.056
PCF11 (UniProt O94913)	-0.027	-0.006	-0.005	-0.02	0.022	0.03	-0.02	-0.021	0.045	-0.02
PES1 (UniProt O00541)	0.016	0.017	0.031	-0.03	0.006	0.013	-0.052	0.012	0.003	0.007
PIR (UniProt O00625)	0.029	-0.01	-0.017	0.019	0.254 (active)	-0.034	0.007	-0.003	0.232	-0.022
PPIE (UniProt Q9UNP9)	-0.047	-0.015	-0.041	-0.05	-0.025	-0.043	0.021	0.024	0.034	-0.035
POGK (UniProt Q9P215)	0.051	-0.012	0.04	-0.026	-0.012	0.018	0.04	0.01	-0.047	0.027
POLR2F (UniProt P61218)	0.02	0.051	-0.238	-0.059	-0.11	-0.039	0.096	0.009	-0.157	0.009
POLR2M (UniProt P0CAP2)	-0.011	0.014	-0.018	-0.042	-0.001	-0.014	-0.046	-0.055	-0.008	0.007
PPP3CA isoform 2 (UniProt Q08209)	0.017	0.012	-0.01	-0.052	-0.014	0	-0.03	0.03	0.028	-0.012
PTK2 (UniProt Q05397)	0.085	0.188	-0.002	0.044	-0.015	-0.024	0.011	-0.054	-0.007	-0.128
PLK1 (UniProt P53350)	-0.004	0.069	0.009	0.015	0.068	0.022	-0.019	0.032	0.036	-0.014
PDCD10 (UniProt Q9BUL8)	0.001	0.062	0	-0.006	-0.008	-0.02	0.016	0.021	-0.02	-0.02
PCBP2 isoform 8 (UniProt Q15366)	0.15	0.003	-0.003	-0.041	-0.005	-0.011	-0.007	0.071	-0.05	-0.043
